Results: the supplement of paper PMC10849652
Targets with a hit are over-represented here; the source holds about 7,900 in all. About 0.6% of all pairs of compound and target were hits.

Legend:
Experiment in all cases: log2 fold change, soluble protein after heating vs DMSO (PISA); higher = thermal stabilisation; K562 cells, 10 uM, 30 min; active = over 0.2 and 3.5 SD of the protein, either way, in both replicates (recomputed)
[1] = compound: C#Cc1cccc(Nc2ncnc3cc(OCCOC)c(OCCOC)cc23)c1 [erlotinib]
Procedure, shortened: (§1)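 K562 cells at 2×10^6 cells/mL were treated for 30 min with 10 μM compound, and aliquots were heated for 3 min over 48°C-58°C before pooling. Extraction used PBS with 0.5% NP-40 at 4°C, and soluble protein was the supernatant after 21,000xg for 90 min, measured by TMTpro 16plex LC-MS/MS with channel sums equalised. Thermal stability values, relative to control samples and from duplicates, are log2 fold changes.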

[2] = compound: C/C(=N\NC(=O)C1=CC(=CC=C1)S(=O)(=O)N2CCOCC2)/C3=C(C=CC(=C3)Cl)O
Procedure, shortened: as §1

[3] = compound: C1=CC(=C(C=C1Cl)C2=NC3=NC=CN=C3C(=N2)NC4=CC=NC=C4)F
Procedure, shortened: as §1

[4] = compound: C1=CC(=CC=C1C2=NC3=C(N2)C=C(C=C3)C(=O)N)OC4=CC=C(C=C4)Cl
Procedure, shortened: as §1

[5] = compound: C1=CC2=C(C=CC(=C2)/C=C\3/C(=O)NC(=NCC4=CC=CS4)S3)N=C1
Procedure, shortened: as §1

[6] = compound: C1=CC2=NC=CN=C2C=C1/C=C/3\C(=O)NC(=O)S3
Procedure, shortened: as §1

[7] = compound: C1=CC=C(C=C1)C2=NC(=C(N2)C3=CC=NC=C3)C4=CC(=C(C=C4)Cl)O
Procedure, shortened: as §1

[8] = compound: C1=CC=C2C(=C1)C3=NNC4=CC=CC(=C43)C2=O
Procedure, shortened: as §1

[9] = compound: C1COCCN1CCN2C3=CC=CC=C3N=C2NC(=O)C4=CC(=CC=C4)[N+](=O)[O-] [IRAK-1-4 Inhibitor I]
Procedure, shortened: as §1

[10] = compound: C=CC(=O)N1CCC[C@@H](n2nc(-c3ccc(Oc4ccccc4)cc3)c3c(N)ncnc32)C1 [ibrutinib]
Procedure, shortened: as §1

[11] = compound: CC(=O)c1cnc2ccc(-c3cc(Cl)c(O)c(Cl)c3)nc2c1N[C@H]1CC[C@H](CN(C)C)CC1
Procedure, shortened: as §1

[12] = compound: CC(C)(C)Cn1c(N)nc2ccc(-c3[nH]c(C(C)(C)C)nc3-c3ccc(F)cc3)nc21 [ralimetinib]
Procedure, shortened: as §1

[13] = compound: CC(C)(O)CC(=O)NCCn1ccc2ncnc(Nc3ccc(Oc4cccc(C(F)(F)F)c4)c(Cl)c3)c21
Procedure, shortened: as §1

[14] = compound: CC(C)C1=C2N=C(C=C(N2N=C1)NCC3=CC=CC=C3)NCCCCCCN
Procedure, shortened: as §1

[15] = compound: CC(C)C[C@@H](C=O)NC(=O)[C@H](CC(C)C)NC(=O)[C@H](CC(C)C)NC(=O)OCc1ccccc1
Procedure, shortened: as §1

[16] = compound: CC(C)N(C[C@H]1O[C@@H](n2cnc3c(N)ncnc32)[C@H](O)[C@@H]1O)[C@H]1C[C@@H](CCc2nc3cc(C(C)(C)C)ccc3[nH]2)C1 [pinometostat]
Procedure, shortened: as §1

[17] = compound: CC1=C(C(CC(=O)N1)C2=CC=C(C=C2)C(F)(F)F)C(=O)NC3=C(C=C4C(=C3)C=NN4)F
Procedure, shortened: as §1

[18] = compound: C1CCN(C1)C(=O)NC2=CC=CC(=C2)NC3=NC=C(C(=N3)NCCC4=CN=CN4)Br
Procedure, shortened: as §1

[19] = compound: C1CN(CCC1(CC2=CC=C(C=C2)Cl)N)C3=NC=NC4=C3C=CN4
Procedure, shortened: as §1

[20] = compound: CC1=C(C2=C(C=C1)C(=O)C3=CC=CC=C3N2CCCN)C
Procedure, shortened: as §1

Measured: log2 fold change

NUMBL (UniProt Q9Y6R0)
Sequence of UniProt Q9Y6R0 (Q9Y6R0 whole entry, looked up): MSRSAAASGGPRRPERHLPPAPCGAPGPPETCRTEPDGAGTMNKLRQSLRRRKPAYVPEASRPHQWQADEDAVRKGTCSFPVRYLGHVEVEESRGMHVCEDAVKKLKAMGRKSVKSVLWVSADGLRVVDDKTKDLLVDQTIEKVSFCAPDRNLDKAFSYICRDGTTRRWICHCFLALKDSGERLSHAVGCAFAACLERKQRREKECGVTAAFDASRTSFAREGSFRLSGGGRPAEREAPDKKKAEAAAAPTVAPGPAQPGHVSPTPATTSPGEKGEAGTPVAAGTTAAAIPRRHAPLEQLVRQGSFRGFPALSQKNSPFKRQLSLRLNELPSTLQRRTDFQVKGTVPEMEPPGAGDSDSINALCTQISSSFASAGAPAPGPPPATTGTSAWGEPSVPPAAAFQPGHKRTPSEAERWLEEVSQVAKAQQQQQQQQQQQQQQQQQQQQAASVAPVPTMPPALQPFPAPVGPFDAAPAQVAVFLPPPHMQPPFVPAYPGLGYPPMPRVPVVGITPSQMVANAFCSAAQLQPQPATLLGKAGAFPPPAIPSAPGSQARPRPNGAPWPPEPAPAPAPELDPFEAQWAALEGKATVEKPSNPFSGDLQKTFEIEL
active: [11] -0.349
inactive: [1] -0.001 | [2] 0.021 | [3] -0.026 | [4] -0.095 | [5] 0.085 | [6] -0.047 | [7] 0.042 | [8] 0.056 | [9] 0.144 | [10] -0.032 | [12] -0.032 | [13] 0.044 | [14] -0.026 | [15] 0.162 | [16] 0.111 | [17] -0.024

MYH11 isoform 2 (UniProt P35749)
Sequence of UniProt P35749 (P35749 whole entry, looked up): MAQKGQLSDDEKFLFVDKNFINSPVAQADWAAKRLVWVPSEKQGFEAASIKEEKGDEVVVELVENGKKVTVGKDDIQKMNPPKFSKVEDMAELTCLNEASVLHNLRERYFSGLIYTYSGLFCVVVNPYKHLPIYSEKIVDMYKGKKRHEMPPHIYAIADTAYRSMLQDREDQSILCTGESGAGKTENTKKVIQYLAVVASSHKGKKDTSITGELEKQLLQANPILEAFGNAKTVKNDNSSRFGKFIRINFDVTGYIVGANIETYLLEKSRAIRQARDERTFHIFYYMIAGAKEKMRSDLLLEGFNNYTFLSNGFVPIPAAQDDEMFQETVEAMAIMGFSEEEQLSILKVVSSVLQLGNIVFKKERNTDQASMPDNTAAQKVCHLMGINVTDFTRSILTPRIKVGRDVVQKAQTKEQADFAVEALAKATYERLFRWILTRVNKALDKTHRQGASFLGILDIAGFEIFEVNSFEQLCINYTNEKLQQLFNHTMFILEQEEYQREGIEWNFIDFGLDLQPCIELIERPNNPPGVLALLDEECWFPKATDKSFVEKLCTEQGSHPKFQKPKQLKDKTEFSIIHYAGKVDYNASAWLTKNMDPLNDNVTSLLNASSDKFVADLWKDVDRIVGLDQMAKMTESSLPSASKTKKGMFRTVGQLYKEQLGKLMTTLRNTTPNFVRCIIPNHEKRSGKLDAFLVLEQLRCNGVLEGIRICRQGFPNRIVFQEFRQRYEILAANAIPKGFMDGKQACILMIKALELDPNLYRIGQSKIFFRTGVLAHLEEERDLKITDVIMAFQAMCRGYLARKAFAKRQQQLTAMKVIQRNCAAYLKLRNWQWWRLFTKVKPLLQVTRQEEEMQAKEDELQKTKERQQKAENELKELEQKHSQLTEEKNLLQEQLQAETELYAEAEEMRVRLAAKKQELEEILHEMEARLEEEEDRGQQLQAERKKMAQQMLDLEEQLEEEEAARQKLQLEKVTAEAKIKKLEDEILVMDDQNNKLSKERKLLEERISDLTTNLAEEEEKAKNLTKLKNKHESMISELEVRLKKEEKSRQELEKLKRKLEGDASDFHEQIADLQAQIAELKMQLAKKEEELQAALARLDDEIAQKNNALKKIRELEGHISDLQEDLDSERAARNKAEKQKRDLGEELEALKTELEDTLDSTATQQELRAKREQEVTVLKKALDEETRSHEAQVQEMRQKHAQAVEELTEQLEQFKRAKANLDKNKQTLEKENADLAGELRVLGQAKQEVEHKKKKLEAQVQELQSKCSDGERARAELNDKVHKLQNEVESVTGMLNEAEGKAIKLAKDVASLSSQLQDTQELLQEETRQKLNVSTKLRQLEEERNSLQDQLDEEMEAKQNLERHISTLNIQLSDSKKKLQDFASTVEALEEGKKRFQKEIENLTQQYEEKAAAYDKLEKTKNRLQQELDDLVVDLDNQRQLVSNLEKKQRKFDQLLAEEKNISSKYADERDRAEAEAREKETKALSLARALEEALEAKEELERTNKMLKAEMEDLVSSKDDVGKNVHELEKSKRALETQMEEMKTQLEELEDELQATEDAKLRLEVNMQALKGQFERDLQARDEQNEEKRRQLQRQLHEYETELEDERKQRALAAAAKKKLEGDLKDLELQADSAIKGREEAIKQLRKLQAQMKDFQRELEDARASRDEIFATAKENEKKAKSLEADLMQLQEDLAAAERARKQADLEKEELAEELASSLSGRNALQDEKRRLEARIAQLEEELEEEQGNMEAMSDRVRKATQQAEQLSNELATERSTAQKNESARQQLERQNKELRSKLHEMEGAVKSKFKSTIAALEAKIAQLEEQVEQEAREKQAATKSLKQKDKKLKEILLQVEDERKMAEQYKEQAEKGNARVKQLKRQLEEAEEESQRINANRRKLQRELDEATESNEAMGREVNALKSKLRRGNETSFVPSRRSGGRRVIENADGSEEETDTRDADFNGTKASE
inactive: [1] 0.046 | [2] -0.081 | [3] 0.096 | [4] 0.02 | [5] 0.032 | [6] 0.018 | [7] -0.026 | [8] 0.036 | [18] -0.046 | [19] 0.028 | [9] 0.035 | [10] -0.013 | [11] 0.028 | [12] -0.016 | [13] -0.107 | [14] 0.056 | [15] -0.002 | [16] -0.042 | [17] 0.027 | [20] -0.024

NNT (UniProt Q13423)
Sequence of UniProt Q13423 (Q13423 whole entry, looked up): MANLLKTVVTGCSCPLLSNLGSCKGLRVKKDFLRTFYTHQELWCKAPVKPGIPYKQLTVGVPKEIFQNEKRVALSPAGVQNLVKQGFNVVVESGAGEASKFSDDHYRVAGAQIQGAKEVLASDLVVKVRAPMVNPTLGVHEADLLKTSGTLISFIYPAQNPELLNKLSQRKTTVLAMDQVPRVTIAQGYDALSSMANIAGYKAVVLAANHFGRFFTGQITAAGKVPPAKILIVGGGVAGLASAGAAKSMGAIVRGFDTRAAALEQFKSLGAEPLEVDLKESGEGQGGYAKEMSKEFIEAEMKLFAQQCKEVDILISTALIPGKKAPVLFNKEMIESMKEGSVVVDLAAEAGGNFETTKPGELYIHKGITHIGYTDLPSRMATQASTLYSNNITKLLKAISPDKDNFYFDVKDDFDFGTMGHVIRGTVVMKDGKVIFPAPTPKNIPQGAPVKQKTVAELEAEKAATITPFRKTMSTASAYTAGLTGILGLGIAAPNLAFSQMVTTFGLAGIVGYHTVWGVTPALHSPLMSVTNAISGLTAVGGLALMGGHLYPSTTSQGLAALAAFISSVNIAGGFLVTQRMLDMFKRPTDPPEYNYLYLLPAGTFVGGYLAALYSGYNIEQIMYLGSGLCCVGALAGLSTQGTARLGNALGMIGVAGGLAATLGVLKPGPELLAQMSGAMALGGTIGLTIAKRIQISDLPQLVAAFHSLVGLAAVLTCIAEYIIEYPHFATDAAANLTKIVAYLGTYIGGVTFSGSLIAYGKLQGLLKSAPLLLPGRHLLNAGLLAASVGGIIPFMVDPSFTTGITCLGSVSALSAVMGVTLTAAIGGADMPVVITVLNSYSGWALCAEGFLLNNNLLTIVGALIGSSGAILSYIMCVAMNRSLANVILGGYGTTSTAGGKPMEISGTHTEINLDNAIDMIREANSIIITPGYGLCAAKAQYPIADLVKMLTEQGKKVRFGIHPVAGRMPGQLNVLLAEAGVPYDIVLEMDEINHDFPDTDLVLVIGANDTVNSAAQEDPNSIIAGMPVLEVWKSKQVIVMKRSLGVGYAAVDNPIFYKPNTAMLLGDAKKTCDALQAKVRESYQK
inactive: [1] -0.008 | [2] 0.051 | [3] 0.089 | [4] -0.012 | [5] 0.044 | [6] 0.01 | [7] 0.005 | [8] -0.005 | [18] -0.001 | [19] 0.043 | [9] 0.013 | [10] -0.018 | [11] -0.016 | [12] -0.099 | [13] -0.056 | [14] 0.016 | [15] -0.053 | [16] -0.029 | [17] -0.022 | [20] 0.037

NMU (UniProt P48645)
Sequence of UniProt P48645 (P48645 whole entry, looked up): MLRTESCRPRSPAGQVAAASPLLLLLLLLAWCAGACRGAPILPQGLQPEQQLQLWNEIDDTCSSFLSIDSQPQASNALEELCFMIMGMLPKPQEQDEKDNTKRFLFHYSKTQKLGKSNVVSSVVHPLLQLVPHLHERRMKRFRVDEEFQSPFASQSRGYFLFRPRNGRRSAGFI
inactive: [1] -0.003 | [2] 0.072 | [3] -0.02 | [4] 0.063 | [5] -0.123 | [6] 0.094 | [7] -0.129 | [8] -0.018 | [18] 0.025 | [19] 0.133 | [9] -0.052 | [10] 0.027 | [11] 0.034 | [12] 0.063 | [13] 0.011 | [14] 0.123 | [15] 0.313 | [16] -0.106 | [17] 0.03 | [20] -0.174

ORC5 (UniProt O43913)
Sequence of UniProt O43913 (O43913 whole entry, looked up): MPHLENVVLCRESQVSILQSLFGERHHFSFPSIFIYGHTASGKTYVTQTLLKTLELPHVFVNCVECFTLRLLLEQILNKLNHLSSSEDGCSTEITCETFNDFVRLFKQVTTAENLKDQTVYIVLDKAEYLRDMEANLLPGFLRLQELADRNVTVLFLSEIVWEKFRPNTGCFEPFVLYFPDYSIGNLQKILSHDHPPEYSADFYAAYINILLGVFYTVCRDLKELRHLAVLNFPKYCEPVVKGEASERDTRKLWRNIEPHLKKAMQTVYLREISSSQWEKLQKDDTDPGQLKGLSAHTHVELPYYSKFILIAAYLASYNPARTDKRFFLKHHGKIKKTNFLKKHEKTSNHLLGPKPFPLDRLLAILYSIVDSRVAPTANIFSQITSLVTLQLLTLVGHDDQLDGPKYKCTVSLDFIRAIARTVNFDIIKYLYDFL
inactive: [1] 0.089 | [2] 0.177 | [4] 0.046 | [5] 0.05 | [6] 0.062 | [7] 0.031 | [8] 0.01 | [18] -0.13 | [19] -0.026 | [9] 0.024 | [10] -0.014 | [11] -0.306 | [12] 0.015 | [14] -0.134 | [15] 0.005 | [16] 0.128 | [17] -0.005 | [20] 0.08

NFYB (UniProt P25208)
Sequence of UniProt P25208 (P25208 whole entry, looked up): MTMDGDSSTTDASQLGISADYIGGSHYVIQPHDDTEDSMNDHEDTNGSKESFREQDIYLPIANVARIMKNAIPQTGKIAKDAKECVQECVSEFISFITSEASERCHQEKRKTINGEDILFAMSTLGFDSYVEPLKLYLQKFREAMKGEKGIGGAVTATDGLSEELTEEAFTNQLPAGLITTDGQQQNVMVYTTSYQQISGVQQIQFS
active: [20] 0.411
inactive: [1] 0.092 | [2] -0.102 | [4] -0.153 | [5] -0.047 | [6] 0.064 | [7] -0.036 | [8] -0.045 | [18] 0.01 | [19] -0.069 | [9] 0.07 | [10] -0.051 | [11] 0.019 | [12] 0.016 | [14] 0.054 | [15] -0.007 | [16] -0.043 | [17] 0.026

MTHFS (UniProt P49914)
inactive: [1] 0.01 | [2] 0.062 | [3] 0.055 | [4] -0.003 | [5] 0.034 | [6] -0.024 | [7] 0.026 | [8] 0.083 | [18] -0.014 | [19] -0.12 | [9] -0.003 | [10] -0.01 | [11] -0.009 | [12] -0.09 | [13] -0.095 | [14] -0.009 | [15] 0.007 | [16] -0.03 | [17] -0.044 | [20] 0.031

NNMT (UniProt P40261)
Sequence of UniProt P40261 (P40261 whole entry, looked up): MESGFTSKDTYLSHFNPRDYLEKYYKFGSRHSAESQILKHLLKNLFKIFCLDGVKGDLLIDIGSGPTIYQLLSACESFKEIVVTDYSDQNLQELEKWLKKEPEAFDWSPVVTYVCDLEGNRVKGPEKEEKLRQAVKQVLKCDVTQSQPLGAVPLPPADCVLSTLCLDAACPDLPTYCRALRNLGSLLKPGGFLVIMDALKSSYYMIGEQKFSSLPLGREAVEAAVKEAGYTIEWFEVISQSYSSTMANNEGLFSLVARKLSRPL
inactive: [1] 0.037 | [2] 0.062 | [3] 0.123 | [4] 0.021 | [5] 0.074 | [6] 0 | [8] 0.028 | [18] 0.045 | [19] 0.043 | [9] 0.035 | [10] 0.06 | [11] -0.028 | [13] -0.026 | [14] -0.026 | [17] -0.002 | [20] -0.006
active: [16] 0.276

OSBPL3 (UniProt Q9H4L5)
active: [1] 1.67
inactive: [2] 0.15 | [3] -0.147 | [4] 0.165 | [5] 0.094 | [7] 0.255 | [8] 0.16 | [18] -0.021 | [19] -0.078 | [9] -0.083 | [11] -0.277 | [12] 0.309 | [13] 0.252 | [14] 0.506 | [15] 0.206 | [16] 0.204 | [17] -0.165 | [20] -0.069

NRGN (UniProt Q92686)
Sequence of UniProt Q92686 (Q92686 whole entry, looked up): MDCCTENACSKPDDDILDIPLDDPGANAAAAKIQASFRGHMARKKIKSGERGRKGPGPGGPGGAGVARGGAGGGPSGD
inactive: [1] 0.066 | [2] 0.086 | [3] 0.054 | [4] -0.074 | [5] -0.264 | [6] -0.027 | [7] 0.139 | [8] 0.105 | [9] 0.151 | [10] 0.079 | [11] 0.034 | [12] 0.007 | [13] 0.053 | [14] 0.058 | [15] -0.199 | [16] 0.21 | [17] 0.108

NMT2 (UniProt O60551)
inactive: [1] 0.028 | [2] 0.031 | [3] 0.007 | [4] 0.004 | [5] 0.062 | [6] 0.032 | [7] -0.043 | [8] 0.021 | [18] 0.041 | [9] 0.006 | [10] 0.064 | [11] -0.031 | [12] -0.017 | [13] -0.022 | [14] -0.125 | [15] -0.019 | [16] 0.053 | [17] 0.037 | [20] 0.01
active: [19] -0.369

NOL11 (UniProt Q9H8H0)
inactive: [1] -0.019 | [2] -0.065 | [3] 0.015 | [4] -0.007 | [5] -0.038 | [6] 0.042 | [7] 0.027 | [8] -0.005 | [18] -0.014 | [19] 0.079 | [9] 0.036 | [10] 0.031 | [11] 0.002 | [12] -0.028 | [13] 0.037 | [14] 0.21 | [15] -0.017 | [16] -0.014 | [17] -0.002
active: [20] 0.304

NEDD4 isoform 4 (UniProt P46934)
inactive: [1] -0.024 | [2] 0.067 | [3] 0.048 | [4] -0.011 | [5] 0.052 | [6] 0.066 | [7] 0.048 | [8] -0.001 | [18] 0.003 | [19] -0.053 | [9] 0.002 | [10] -0.038 | [11] 0.02 | [12] -0.014 | [13] -0.027 | [14] -0.124 | [15] 0.019 | [16] -0.03 | [17] -0.025 | [20] -0.065

MRFAP1 (UniProt Q9Y605)
inactive: [1] -0.007 | [2] -0.019 | [4] -0.013 | [5] -0.334 | [6] 0.014 | [7] -0.045 | [8] 0.141 | [18] -0.162 | [19] -0.106 | [9] 0.218 | [10] -0.017 | [11] 0.206 | [12] -0.022 | [14] -0.056 | [15] 0.437 | [16] -0.016 | [17] 0.28 | [20] -0.339

MXRA7 (UniProt P84157)
inactive: [1] -0.052 | [2] -0.109 | [3] -0.083 | [4] 0.047 | [5] -0.067 | [6] 0.018 | [7] -0.033 | [8] 0.037 | [18] -0.038 | [19] 0.013 | [9] 0.098 | [10] 0.048 | [11] -0.064 | [12] -0.012 | [13] 0.116 | [14] 0.075 | [15] -0.083 | [16] -0.049 | [17] -0.011 | [20] -0.045

NPM3 (UniProt O75607)
Sequence of UniProt O75607 (O75607 whole entry, looked up): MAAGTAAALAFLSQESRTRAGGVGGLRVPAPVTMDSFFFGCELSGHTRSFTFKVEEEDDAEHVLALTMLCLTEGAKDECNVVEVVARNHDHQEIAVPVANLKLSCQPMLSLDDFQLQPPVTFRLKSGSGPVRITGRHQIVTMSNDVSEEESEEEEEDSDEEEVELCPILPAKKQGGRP
active: [20] -0.521
inactive: [1] -0.083 | [2] -0.104 | [4] 0.02 | [5] -0.184 | [6] 0.04 | [7] -0.025 | [8] -0.022 | [18] -0.054 | [19] -0.087 | [9] -0.057 | [10] -0.016 | [11] -0.004 | [12] 0.045 | [14] 0.078 | [15] 0.053 | [16] 0.052 | [17] 0.088

NAGPA (UniProt Q9UK23)
inactive: [1] 0.046 | [2] 0.023 | [3] 0.046 | [4] 0.056 | [5] 0.033 | [6] -0.018 | [8] -0.025 | [18] -0.013 | [19] 0.148 | [9] -0.078 | [10] 0.228 | [11] -0.014 | [13] 0.03 | [14] 0.112 | [16] 0.052 | [17] 0.083 | [20] -0.062
